Results on 16 compounds are retold here after PubChem BioAssay (NCI).

About 83,000 compounds went through this panel and 20% of them were active in at least one assay; those are over-represented in the sample as a whole.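 Cell lines were cultured in 96-well plates, exposed to a single compound concentration, and assessed for percent growth 48 hours later.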 Unmarked numbers belong to inactive results. Active and inactive are the calls of the source. Rule for the calls: active = growth percent below 10; inactive = the rest.

Test systems include SN12C renal; UO-31 renal; TK-10 renal; ACHN renal; CAKI-1 renal; A498 renal; MOLT-4 leukemia; SR leukemia; CCRF-CEM leukemia.
Common to all, as to assay: NCI-60 one-dose screen, 48 h (100 = growth as untreated, 0 = no growth, -100 = all killed)
Common to all, as to settings: 10 µM

For `Nc1c(C(=O)Nc2cccc3ccccc23)sc2nc3c(cc12)C(=O)CCC3`, the growth was 30.8% in the experiment on SN12C renal; 53% with UO-31 renal; 74.7% with TK-10 renal; 34.5% in the experiment with ACHN renal; 23.2% in the experiment with CAKI-1 renal; -17.6% (active) with A498 renal. The figures for the growth in the experiment with MOLT-4 leukemia and with SR leukemia were 11.1% and 4.39% (active), respectively.

For `COc1ccccc1CNCCN1C(=O)c2ccc3c4c(ccc(c24)C1=O)C(=O)N(CCNCc1ccccc1OC)C3=O`, the growth in the experiment on SN12C renal is -91% (active); with UO-31 renal, -92.4% (active); in the experiment with TK-10 renal it was -30.8% (active); in the experiment with ACHN renal it was -59.6% (active); in the experiment with CAKI-1 renal, -31.3% (active); with CCRF-CEM leukemia, -50.3% (active). Further, the growth in the experiment with MOLT-4 leukemia was -41.9% (active).

Turning to `CC(C)(C)c1cc(Br)cc(C(C)(C)C)c1O`, the growth was 96.5% in the experiment on SN12C renal; 86.6% in the experiment on UO-31 renal; 113% in the experiment with TK-10 renal; 106% in the experiment with ACHN renal; 89.5% in the experiment with CAKI-1 renal; 120% in the experiment with A498 renal. Further, the growth was 96% in the experiment with MOLT-4 leukemia and 92.3% with SR leukemia.

For `CC(C)=CCc1cc(O)cc2c1OC(C=C(C)C)C1=C2C(=O)C2=C(C1=O)S(=O)(=O)CCN2` (centres undefined), the growth in the experiment with SN12C renal is -44.1% (active); in the experiment with UO-31 renal, 54%; in the experiment with TK-10 renal, 122%; in the experiment with ACHN renal it was 73.1%; in the experiment on A498 renal, 103%; in the experiment with CCRF-CEM leukemia it was -11.9% (active). Further, the growth was -43.2% (active) in the experiment on MOLT-4 leukemia and 3.79% (active) in the experiment on SR leukemia.

For `COc1ccc(OC)c2c1C(=O)CC2C` (centres undefined), the growth in the experiment on SN12C renal was 99.3%; in the experiment on UO-31 renal, 83.7%; in the experiment with TK-10 renal it was 118%; in the experiment on ACHN renal, 113%; with CAKI-1 renal it was 97.6%; in the experiment with CCRF-CEM leukemia it was 101%. The growth in the experiment on MOLT-4 leukemia is 112%; in the experiment with SR leukemia it was 113%.

For `COc1ccc(-c2nc3sc(-c4ccccc4)c(-c4ccccc4)n3c2/C=C/C(=O)c2ccccn2)cc1`, the growth was 86.6% in the experiment with SN12C renal; 66% in the experiment with UO-31 renal; 90.7% with TK-10 renal; 66.2% in the experiment with ACHN renal; 87.1% in the experiment with CAKI-1 renal; 96.1% with A498 renal. In addition, the growth was 45.7% with MOLT-4 leukemia and 78.4% in the experiment on SR leukemia.

`O=C(O)CC(Cl)C(Cl)CC(=O)O` (centres undefined): the growth in the experiment on SN12C renal was 102%; in the experiment on UO-31 renal it was 81.1%; in the experiment on TK-10 renal it was 95.7%; in the experiment with ACHN renal it was 103%; in the experiment with CAKI-1 renal, 91.6%; in the experiment on A498 renal it was 105%. Moreover, the growth was 97.1% in the experiment on MOLT-4 leukemia and 0.349% (active) in the experiment with SR leukemia.

Consider `COc1ccc(C2CC(c3ccc(N(C)C)cc3)=NN2c2ccc(S(N)(=O)=O)cc2)cc1` (centres undefined), for which the growth in the experiment on SN12C renal is 49.4%; with UO-31 renal it was 32%; in the experiment on TK-10 renal it was 44.9%; in the experiment with ACHN renal it was 35.2%; in the experiment with CAKI-1 renal it was 48.2%; in the experiment with CCRF-CEM leukemia it was 49.4%.

Consider `O=C1/C(=C\c2ccc(Cl)cc2)CN(C(=S)Nc2ccccc2)C/C1=C\c1ccc(Cl)cc1`, for which the growth in the experiment with SN12C renal is -52% (active); with UO-31 renal, -95% (active); with TK-10 renal, -60.5% (active); with ACHN renal, -86.8% (active); with CAKI-1 renal, -17.6% (active); in the experiment with CCRF-CEM leukemia, -2.03% (active). The values for the growth with MOLT-4 leukemia and in the experiment with SR leukemia were 5.1% (active) and -15.1% (active), respectively.

In the case of `O=C(c1ccc(Cl)cc1Cl)N1CCOCC1`, the growth in the experiment with SN12C renal is 105%; with UO-31 renal it was 83.4%; in the experiment on TK-10 renal, 101%; in the experiment with ACHN renal, 103%; with A498 renal it was 91.2%; in the experiment on CCRF-CEM leukemia, 106%. Further, the growth with MOLT-4 leukemia is 99.1%.

Turning to `CN1c2ccccc2[C@]2(Cc3ccccc3)Cc3ccccc3N[C@H]12`, the growth in the experiment with SN12C renal is 109%; in the experiment on UO-31 renal, 73.4%; with TK-10 renal, 114%; with ACHN renal it was 103%; in the experiment on CAKI-1 renal it was 112%; in the experiment on A498 renal it was 113%. The growth with MOLT-4 leukemia is 90.2%; in the experiment on SR leukemia, 91.2%.

Consider `CCC(=O)N1C/C(=C/c2ccc(Cl)cc2)C(=O)/C(=C/c2ccc(Cl)cc2)C1`, for which the growth is -26.1% (active) in the experiment on SN12C renal; -94% (active) in the experiment with UO-31 renal; -30.6% (active) with TK-10 renal; -50.7% (active) with ACHN renal; -20.7% (active) in the experiment with CAKI-1 renal; -26.7% (active) in the experiment on A498 renal. Also, the growth in the experiment on MOLT-4 leukemia was -8.59% (active); in the experiment with SR leukemia, -27.9% (active).

With `CO/N=C(/C(=O)NC1C(=O)N2C(C(=O)O)=C(COC(N)=O)CSC12)c1ccco1` (centres undefined), the growth with SN12C renal is 104%; in the experiment with UO-31 renal it was 83.3%; with TK-10 renal, 104%; in the experiment with ACHN renal it was 98.3%; with CAKI-1 renal it was 91.3%; with A498 renal, 102%. Besides, the growth in the experiment on MOLT-4 leukemia was 111%; in the experiment on SR leukemia it was 106%.

For `O=C(CNC(=O)OCc1ccccc1)NCC(=O)Oc1ccc([N+](=O)[O-])cc1`, the growth is 112% in the experiment on SN12C renal; 86.4% in the experiment on UO-31 renal; 90.3% in the experiment with TK-10 renal; 105% with ACHN renal; 101% with CAKI-1 renal; 85% in the experiment with A498 renal. Further, the growth is 99.7% with MOLT-4 leukemia and 101% in the experiment with SR leukemia.

In the case of `CCCCCCCCCCCCCC[n+]1ccc(C(N)=O)cc1`, the growth was 8.7% (active) in the experiment on SN12C renal; 50.7% in the experiment on UO-31 renal; -65.2% (active) in the experiment with TK-10 renal; 65.6% in the experiment on ACHN renal; 15.6% in the experiment on CAKI-1 renal; 52.3% with A498 renal. For the same compound, the growth in the experiment with MOLT-4 leukemia was -34.8% (active); in the experiment with SR leukemia it was -15.8% (active).

Consider `CN(Cc1ccccc1)Cc1ccc([N+](=O)[O-])cc1I`, for which the growth was 99.9% with SN12C renal; 88.4% in the experiment with UO-31 renal; 106% with TK-10 renal; 101% with ACHN renal; 93% in the experiment on CAKI-1 renal; 81.4% with A498 renal. For the same compound, the growth in the experiment with MOLT-4 leukemia is 91.1%; with SR leukemia, 67.2%.
